# Like-named read-outs stand apart in the source and are kept apart here.
# How the values were obtained:
# Set-up in all cases: species or system human, MV4-11 + K-562 + COLO205 + SK-N-BE2 + OVCAR-8
# [1] = test system: CAMK4; settings: read-out: apparent Kd, n = 1
# [2] = test system: COX5A; settings: read-out: apparent Kd, n = 1
# [3] = test system: CSNK1G3; settings: read-out: apparent Kd, compound concentrations: 100 nM and 1000 nM (sheet 'Samples'), n = 1
# [4] = test system: SIK3; settings: read-out: apparent Kd, n = 1
# [5] = test system: ACOX1; settings: read-out: apparent Kd, compound concentrations: 100 nM and 1000 nM (sheet 'Samples'), n = 1
# [6] = test system: PDXK; settings: read-out: apparent Kd, compound concentrations: 100 nM and 1000 nM (sheet 'Samples'), n = 1
# [7] = test system: PI4KA; settings: read-out: apparent Kd, n = 1
# [8] = test system: BMPR1B; settings: read-out: apparent Kd, n = 1
# [9] = test system: NQO1; settings: read-out: apparent Kd, n = 1
# [10] = test system: RPS6KA5; settings: read-out: apparent Kd, n = 1
# [11] = test system: CLK2; settings: read-out: apparent Kd, compound concentrations: 100 nM and 1000 nM (sheet 'Samples'), n = 1
# [12] = test system: MET; settings: read-out: apparent Kd; compound concentrations:100 nM and 1000 nM (sheet 'Samples'); n = 1
# [13] = test system: ERN1; settings: read-out: apparent Kd, n = 1
# [14] = compound concentrations:100 nM and 1000 nM (sheet 'Samples')
smiles,measurement,setting,value
O=C(O)C(F)(F)F.O=C(O)C(F)(F)F.O=c1[nH]ccc2nc(N[C@@H]3CCCNC3)nc(Nc3ccc(S(=O)(=O)N4CCOCC4)cc3)c12.O=c1[nH]ccc2nc(N[C@@H]3CCCNC3)nc(Nc3ccc(S(=O)(=O)N4CCOCC4)cc3)c12 [GSK2177277A],potency estimated from few doses,"[1]; compound concentrations: 100 nM and 1000 nM (sheet 'Samples'), CATDS: 6.74489650552607E-3",1.19 µM
same,potency estimated from few doses,"[2]; compound concentrations: 100 nM and 1000 nM (sheet 'Samples'), CATDS: 6.6138643227552996E-3",1.31 µM
same,potency estimated from few doses,[3]; CATDS: 7.8894585802162295E-3,0.605 µM
same,potency estimated from few doses,"[4]; compound concentrations: 100 nM and 1000 nM (sheet 'Samples'), CATDS: 6.8651363479693096E-3",1.09 µM
CNCC#Cc1c(F)ccc2c1/C(=C/c1[nH]ccc1OC)C(=O)N2.Cl [RO0281601-001],potency estimated from few doses,[5]; CATDS: 2.54235943095352E-2,1.14 µM
O=C(O)C(F)(F)F.O=c1[nH]ccc2nc(N[C@@H]3CCNC3)nc(Nc3cc(Cl)cc(Cl)c3)c12 [GSK2188764A],potency estimated from few doses,[1]; [14],0.977 µM
CCN(CC)Cc1ccc(Nc2nccc(-c3cnn4ncccc34)n2)cc1 [GW780056X],potency estimated from few doses,[5]; CATDS: 2.3991726091544201E-2,0.753 µM
same,potency estimated from few doses,[6]; CATDS: 2.0244692732670499E-2,1.27 µM
Cc1cccc(Nc2nc(N[C@H]3CCNC3)ncc2C(N)=O)c1.Cl [GSK2197149A],potency estimated from few doses,[7]; [14],1.42 µM
CCn1c(-c2cccnc2O)nc2cnccc21 [SB-736715],potency estimated from few doses,[3]; CATDS: 1.22763705207965E-2,2.06 µM
same,potency estimated from few doses,"[7]; compound concentrations: 100 nM and 1000 nM (sheet 'Samples'), CATDS: 1.5744300181729402E-2",1.17 µM
CNCc1ccc(-c2cc(-c3nc(-c4ccc(S(=O)(=O)C(C)C)cc4)cnc3N)on2)cc1 [VE-822],potency estimated from few doses,[8]; [14],0.868 µM
same,potency estimated from few doses,[9]; [14],1.09 µM
O=C(O)C(F)(F)F.O=c1[nH]ccc2nc(N[C@@H]3CCNC3)nc(Nc3ccc4c(c3)S(=O)(=O)CC4)c12 [GSK2181306A],potency estimated from few doses,[3]; CATDS: 9.3335280079581504E-3,1.06 µM
same,potency estimated from few doses,"[10]; compound concentrations: 100 nM and 1000 nM (sheet 'Samples'), CATDS: 8.4236521656491804E-3",1.55 µM
Cc1cc(-c2ccnc(Nc3cccc(C#N)c3)n2)cc(C)c1O [GSK1440913A],potency estimated from few doses,"[2]; compound concentrations: 100 nM and 1000 nM (sheet 'Samples'), CATDS: 8.0504484678198804E-2",1.3 µM
Cc1ccccc1C1=C(c2cn(C)c3ccccc23)C(=O)NC1=O [RO0317612-000],potency estimated from few doses,[5]; CATDS: 0.16885310198044201,0.761 µM
same,potency estimated from few doses,"[2]; compound concentrations: 100 nM and 1000 nM (sheet 'Samples'), CATDS: 0.16821535460753201",0.767 µM
same,potency estimated from few doses,[6]; CATDS: 0.20460809182567499,0.529 µM
c1ccc(-c2n[nH]cc2Nc2ccnc3ccccc23)nc1 [GW694077X],potency estimated from few doses,[11]; CATDS: 3.5523964233137598E-2,0.477 µM
COc1cc[nH]c1/C=C1\C(=O)Nc2ccc(F)c(C#CC3(O)CCNCC3)c21.Cl [RO0282986-001],potency estimated from few doses,[11]; CATDS: 1.56056735722173E-2,0.36 µM
NCC(NC(=O)c1cc(-c2cn[nH]c2)c(-c2ccnc3[nH]ccc23)s1)c1ccccc1.NCC(NC(=O)c1cc(-c2cn[nH]c2)c(-c2ccnc3[nH]ccc23)s1)c1ccccc1.O=C(O)C(F)(F)F.O=C(O)C(F)(F)F (centres unmarked) [GSK1325775A],potency estimated from few doses,"[7]; compound concentrations: 100 nM and 1000 nM (sheet 'Samples'), CATDS: 3.4236292814805502E-2",1.31 µM
c1cnn2ncc(-c3ccnc(Nc4ccc5c(c4)OCCO5)n3)c2c1 [GW806290X],potency estimated from few doses,"[9]; compound concentrations: 100 nM and 1000 nM (sheet 'Samples'), CATDS: 2.4144843754049801E-2",1.04 µM
CNc1cc(-c2ccc3c(N)n[nH]c3c2)nc(N)n1 [GSK2224810A],potency estimated from few doses,[9]; [14],1.44 µM
Cc1occc1-c1nc(N)c(OC[C@@H](N)Cc2c[nH]c3ccccc23)cc1-c1cc2c(C)n[nH]c2cn1 [GSK1660450B],potency estimated from few doses,[2]; [14],0.824 µM
same,potency estimated from few doses,[4]; [14],0.154 µM
Cn1cc(C2=C(c3c(S(C)=O)n(C)c4ccccc34)C(=O)NC2=O)c2ccccc21 (centres unmarked) [RO0317379-000],potency estimated from few doses,[6]; CATDS: 0.122248811016512,1.03 µM
Nc1nc(-c2ccc3c(N)n[nH]c3c2)cc(N2CCCC(NC(=O)c3ccccc3)C2)n1 (centres unmarked) [GSK2286775B],potency estimated from few doses,[1]; [14],1.09 µM
same,potency estimated from few doses,[12],2.25 µM
same,potency estimated from few doses,[9]; [14],1.37 µM
COc1cccc(C2=C(c3c(C)n(C)c4ccccc34)C(=O)NC2=O)c1 [RO3300167-000],potency estimated from few doses,"[13]; compound concentrations: 100 nM and 1000 nM (sheet 'Samples'), CATDS: 7.9309280446682603E-2",1.54 µM
CN(C)C(=O)/C(C#N)=C/c1ccc(-c2nc3cnc4[nH]ccc4c3n2C2CCCCC2)o1 [FM-381],potency estimated from few doses,[2]; [14],0.756 µM
CCn1c(-c2nonc2N)nc2cncc(C(=O)N3CC[C@H](N)C3)c21.Cl [SB-772077-B],potency estimated from few doses,[10]; [14],0.0483 µM
O=C(Nc1n[nH]c2nc(-c3ccccc3O)ccc12)C1CC1 [SB-711880],potency estimated from few doses,[13]; [14],1.7 µM
CCC(CC)(CC)n1cnc2c(N)ncnc21 [SKF-97620],potency estimated from few doses,[3]; CATDS: 2.4754449130961701E-2,1.82 µM
same,potency estimated from few doses,"[7]; compound concentrations: 100 nM and 1000 nM (sheet 'Samples'), CATDS: 3.8493630683817899E-2",0.553 µM
Cl.Cl.NC[C@H](CC1CCCCC1)NC(=O)c1ccc(-c2ccnc3[nH]ccc23)s1.NC[C@H](CC1CCCCC1)NC(=O)c1ccc(-c2ccnc3[nH]ccc23)s1 [GSK1581428A],potency estimated from few doses,[10]; [14],1.34 µM
Cl.Cl.NCC(NC(=O)c1cc(-c2ccnc3[nH]ccc23)cs1)c1ccccc1.NCC(NC(=O)c1cc(-c2ccnc3[nH]ccc23)cs1)c1ccccc1 (centres unmarked) [GSK1229959A],potency estimated from few doses,"[10]; compound concentrations: 100 nM and 1000 nM (sheet 'Samples'), CATDS: 1.83168013487864E-2",1.24 µM
Cl.Cn1c(=O)c(Cc2ccccc2F)cc2cnc(NC3CCOCC3)nc21 [RO3305377-001],potency estimated from few doses,"[1]; compound concentrations: 100 nM and 1000 nM (sheet 'Samples'), CATDS: 1.6194401739627301E-2",2.15 µM
Cl.Oc1cccc(Nc2ccnc3cc(-c4ccncc4)ccc23)c1 [GW494601A],potency estimated from few doses,"[8]; compound concentrations: 100 nM and 1000 nM (sheet 'Samples'), CATDS: 3.10657492682959E-2",0.211 µM
same,potency estimated from few doses,"[4]; compound concentrations: 100 nM and 1000 nM (sheet 'Samples'), CATDS: 2.0843232752511001E-2",1.15 µM

# From article PMC11062922 (Nature Chemical Biology, 2023)
